IL1B secr inh: inflammasome signaling inhibition, IL-1 beta readout; 4.7% of 360,000 active; THP-1 LPS/ATP IL-1B secretion, AlphaLISA, 16 h; stronger effect = lower value; activity change, % at 57.5 µM; in the data active = activity change below about -50%; inconclusive = mostly about -30% to -49%
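THP-1 cells pretreated 1 hr with compounds (up to 57.5 uM final), then stimulated with LPS (250 ng/mL final) plus ATP (1.25 mM final); secreted IL-1B measured by AlphaLISA after 16 hr, decreased signal indicating inhibition.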
DT40 TDP1 no CPT: qHTS for Inhibitors of human tyrosyl-DNA phosphodiesterase 1 (TDP1): qHTS in cells in absence of CPT; DT40 Tdp1-/- hTDP1 cells, no CPT, ATP luminescence, 48 h; Potency, µM (titrated, usually from 46.2 µM), without a hit: at the top dose activity change, negative = growth inhibition, actives largely listed as inhibitors; 15% of 420,000 active; AID 686978, 2013; also: potency is read from the fitted curve at half-maximal effect; nearly all actives have a fitted effect of over 55% in size
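Growth of hTDP1-complemented DT40 Tdp1-knockout cells is measured by ATP luminescence after at least 48 hr compound exposure at 37 °C, with DMSO substituting for the 20 nM CPT used in the parallel screen.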
RORg inh: inhibitors of mouse ROR gamma transcriptional activity. P51450. Drosophila S2 Gal4-RORgamma UAS-luciferase reporter, 20 h. Potency, µM (titrated, usually from 53.6 µM), for inactives: at the highest dose activity change, negative = inhibition, usual class: inhibitors. 5.4% of 310,000 active; also: potency is read from the fitted curve at half-maximal effect; nearly all actives have a fitted effect of over 60% in size
Target sequence (P51450 whole entry, looked up, the tested form may be a part): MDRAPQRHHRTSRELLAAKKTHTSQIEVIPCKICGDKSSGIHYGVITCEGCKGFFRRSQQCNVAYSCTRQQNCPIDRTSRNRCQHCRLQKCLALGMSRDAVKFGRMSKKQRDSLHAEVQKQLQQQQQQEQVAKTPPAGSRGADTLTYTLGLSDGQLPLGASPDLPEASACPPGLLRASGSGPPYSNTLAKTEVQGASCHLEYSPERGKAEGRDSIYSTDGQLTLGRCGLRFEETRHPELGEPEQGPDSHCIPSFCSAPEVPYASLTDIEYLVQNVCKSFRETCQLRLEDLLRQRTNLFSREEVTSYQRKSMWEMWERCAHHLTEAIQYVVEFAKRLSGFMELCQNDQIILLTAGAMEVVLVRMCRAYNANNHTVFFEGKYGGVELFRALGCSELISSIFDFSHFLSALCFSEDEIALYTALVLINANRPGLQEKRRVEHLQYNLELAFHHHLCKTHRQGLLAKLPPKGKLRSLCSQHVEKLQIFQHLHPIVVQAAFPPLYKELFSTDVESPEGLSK
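Using a luciferase readout, inhibitors were identified by reduced reporter activity in Drosophila cells coexpressing a copper-inducible Gal4–ROR gamma fusion and UAS-driven Photinus luciferase, incubated 20 hr after 700 uM copper sulfate.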
TDP1 cell CPT: growth inhibition of DT40 Tdp1-/-;hTDP1 cells with camptothecin (screen for TDP1 inhibitors); chicken DT40 Tdp1-/-;hTDP1 cells + 20 nM CPT, ATP luminescence, 48 h; 12% of 420,000 active; Potency, µM (titrated, usually from 46.2 µM), inactives show at the highest dose activity change, negative = growth inhibition, hits mostly inhibitors; also: potency is read from the fitted curve at half-maximal effect; nearly all actives have a fitted effect of over 55% in size
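Chicken DT40 Tdp1-/- cells stably complemented with human TDP1 were seeded at 400 cells/well in medium containing 20 nM camptothecin, exposed to pin-transferred compounds, and grown at 37 °C for at least 48 hr. Viability was read as ATP luminescence.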
VP16 counter: counter-screen for ROR gamma inhibitors: Gal4-VP16 reporter; Drosophila S2 Gal4-VP16 UAS-luciferase, luminescence, 20 h; Potency, µM (titrated, usually from 53.6 µM), for inactives: top-dose activity, negative = inhibition, usual class: inhibitors; 3.5% of 310,000 active; AID 2546;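 also: Gal4-VP16 expression switched on by copper sulfate through the metallothionein promoter; potency is read from the fitted curve at half-maximal effect; nearly all actives have a fitted effect of over 50% in size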
ELG1 DNA repair: ELG1-dependent DNA repair inhibition; 2.3% of 330,000 active; AID 504467; HEK293T ELG1-luciferase reporter, luminescence, 16 h; DNA damage induced by 5-fluorouridine; Potency, µM (highest dose often 46.1 µM), for inactives: top-dose activity change, negative = inhibition, hits mostly inhibitors; also: potency is read from the fitted curve at half-maximal effect; nearly all actives have a fitted effect of over 55% in size
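Quantitative HTS, concentration-response format. 2,000 cells/well co-treated with 5-fluorouridine and compound, 16 hr in 5% CO2 at 37 °C; ONE-Glo luminescence read after 30 min.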
Numbers without * were called inactive; ? = inconclusive; . = no result shown; ! = not confirmed by another sample; [ ] = dose if it differs, or a comment. A selection: hits, their analogues and other compounds. The true share with any hit is near 21%. Unless noted, calls follow the shape of the dose curve; as a rule, active = well fitted curve in the direction sought with a large enough effect; inconclusive = small, poorly fitted or top-dose-only effect, or another doubt; inactive = no such curve, though single readings can be large; an effect the other way counts as inactive or inconclusive. % is scaled to controls: 0 for no effect and ±100 for the full control effect.

SMILES | IL1B secr inh | DT40 TDP1 no CPT | RORg inh | TDP1 cell CPT | VP16 counter | ELG1 DNA repair
CCN1C(=O)C(CC(=O)Nc2ccc(OC)cc2)N(CCCN2CCN(c3ccc(OC)cc3)CC2)C1=S (configuration not stated) | -29.9 | 16.4µM* | 2.7% | 20.6µM* | -1.6% | ?
CCOc1ccc2oc(C(=O)Nc3ccc(C)cn3)c(C)c2c1 | 28.6 | 18.4µM* | . | ? | . | .
COc1ccc(C2c3[nH]c4ccccc4c3CCN2C(=O)c2ccc(=O)n(C)n2)c(F)c1 (configuration not stated) | 67.4 | ? | 9.0% | -14.3% | -4.2% | 27.9%
COc1ccc(OCC(=O)Nc2ccccc2C(=O)N2CCOCC2)cc1 | 16.0 | -7.6% | -11.8% | 0.1% | -1.2%[10 µM] | -8.2%
O=C1N[C@@H](Cc2c[nH]c3ccccc23)COC(=O)[C@H](Cc2ccc(F)cc2)C/C=C\C[C@@H]1CC(=O)N(CCO)Cc1ccccc1 | -24.0 | ? | . | ? | . | 23.1µM*
COC(=O)c1sc(S(=O)(=O)N2CCN(c3ccc(OC)cc3)CC2)c(C(=O)OC)c1C | 46.0 | ? | 16.4% | -6.1% | 10.8% | -26.9%
CN(CCN1CCOCC1)C(=O)c1cc(COc2ccc(F)cc2Cl)on1 | -11.9 | -21.8% | . | -15.3% | . | .
C=CCN(CC=C)c1ccc(/C=C/c2ccnc3ccccc23)cc1 | . | ? | . | 17.8µM* | . | .
CSCCC(NC(=O)c1cccc([N+](=O)[O-])c1)c1nc2ccccc2[nH]1 (configuration not stated) | -0.2 | -5.3% | -0.2% | -5.7% | -0.7% | -7.7%
CCCCCCC(C)n1[nH]c(=O)c2c(C)cc(=O)[nH]c21 (configuration not stated) | ? | ? | 7.08µM* | ? | 3.98µM* | ?
CCOc1ccc(NC(=O)c2ccc(F)c(S(=O)(=O)N3CCCC3)c2)cc1 | 47.7 | 11.6µM* | . | 9.2µM* | . | .
Cc1ccc(C)c(CN2C(=O)c3ccccc3S(=O)c3ccc(C(=O)NCc4ccco4)cc32)c1 (configuration not stated) | . | 16.4µM* | . | ? | . | .
COc1ccc(NC(=O)CCS(=O)(=O)c2cc3c4c(c2)CCN4C(=O)CC3)c(OC)c1 | . | -7.4% | . | -5.2% | . | .
Cc1ccc(/C=N/n2c(COc3ccccc3)n[nH]c2=S)o1 | 26.7 | -1.3% | ? | ? | 7.8%[10 µM] | -13.3%
CC1CCC(NC(=O)N(CCCl)N=O)CC1 (configuration not stated) | -12.9 | -21.8% | 12.0% | ? | 6.8% | .
CN1CCN(S(=O)(=O)c2cccc(C(=O)Nc3cc(C(F)(F)F)ccc3N3CCCCC3)c2)CC1 | -52.3* | 18.4µM* | . | ? | . | -4.6%
COc1ccc(OCC(=O)NNC(=S)NC(=O)C2CCCCC2)cc1 | . | . | 14.1µM* | . | -11.2% | 3.9%
COC(=O)c1ccc2c(=O)n(CCO)c(=S)[nH]c2c1 | 31.4 | -1.5% | -37.1% | 8.4% | -8.1% | -0.9%
COc1ccc(Cl)cc1S(=O)(=O)N(C)CC(=O)N1CCOCC1 | -17.7 | 0.9% | -14.5% | 18.0% | -7.1% | 5.2%
COc1ccccc1CN(C)CC(=O)Nc1ccccc1-c1ccccc1 | -82.0* | 23.1µM* | 2.2% | ? | 5.3% | -14.2%
CCCCC/C=C\C\C=C/C=C/C=C/[C@@H](SCC(NC(=O)CCC(N)C(=O)O)C(=O)NCC(=O)O)[C@@H](O)CCCC(=O)O (some centres not stated) | . | . | 18.0% | . | 7.0% | .
CCc1nc(N(CC)CC)c2oc3ccccc3c2n1 | 17.7 | -24.4% | 14.1µM* | -28.3% | ? | ?
O=[N+]([O-])c1ccc(-n2cccc2/C=N/Nc2nc(N3CCCCC3)nc(N3CCCCC3)n2)cc1 | . | . | 8.0% | . | -15.1% | 12.3%
O=C1c2ccccc2C(=O)N1CCCn1c2ccc(Cl)cc2c2nc3ccccc3nc21 | -0.5 | -13.6% | . | -1.0% | . | .
O=C(Cn1c(NCCCO)nc2ccccc21)c1ccc(Cl)cc1Cl | -10.5 | ? | . | 1.9% | . | ?
SMILES | IL1B secr inh | DT40 TDP1 no CPT | RORg inh | TDP1 cell CPT | VP16 counter | ELG1 DNA repair
Cc1cc(Cl)ccc1C(=O)C1CCCN(C(=O)c2cnn(C(C)C)c2)C1 (configuration not stated) | 26.4 | ? | 27.5% | ? | 6.3% | 0.4%
O=C1OC=NC1=Cc1ccccc1 | -8.8 | 6.5% | . | -2.0% | . | .
CCOc1ccc2nc(SC3CC(=O)N(c4ccc(OC)cc4)C3=O)sc2c1 (configuration not stated) | -4.5 | 4.61µM* | 15.8µM* | 2.91µM* | ? | ?
O=C(Nc1cc2c(cc1Cl)OCCCO2)c1ccc(F)cc1 | -8.0 | -4.7% | 12.4% | -8.2% | -0.7% | ?
CC(C)(C)OC(=O)CNC(=O)c1[nH]cnc1C(=O)Nc1ccc(Cl)cc1 | -16.6 | ? | 4.47µM* | ? | 12.6µM* | -16.3%
Cc1cc2ccccc2n1CCNC(=O)c1ccc(Br)cc1 | . | 20.6µM* | . | ? | . | .
Cc1nc(C)c(-c2csc(Nc3cccc(O)c3)n2)s1 | ? | 23.1µM* | 4.6% | ? | -13.8% | ?
c1ccc(N=NC2=NN(c3ccccc3)CS2)cc1 | -16.8 | 5.8µM* | . | ? | . | .
CCN1CCCC1CN(Cc1cc2ccc(C)c(C)c2[nH]c1=O)C(=O)Nc1ccccc1OC (configuration not stated) | ? | ? | -1.5% | 18.4µM* | -11.8% | -1.7%
O=C(CN1C(=O)/C(=C/c2ccc(F)cc2)SC1=S)N1CCN(CCc2ccccn2)CC1 | -6.5 | 2.31µM* | -16.7% | 6.51µM* | ? | 4.0%
C=CC[C@@H]1C=C[C@H](O/N=C(\C)CCN2CCc3nc(CC)c(CC)cc3C2)[C@H](CO)O1 | . | . | -2.8%[10 µM] | . | -13.8%[10 µM] | .
Cc1csc(NC(=O)c2ccc(COc3ccccc3)o2)n1 | 12.2 | -20.6% | -11.7% | ? | -16.7% | ?
CCSc1nnc(NC(=O)CSc2nccn2-c2cc(C)cc(C)c2)s1 | 3.5 | -2.7% | 14.1µM* | -3.1% | ? | 13.7%

Compound activity (PubChem)
